Source: PubChem BioAssay (NCATS)
Records with an inconclusive call do not appear. The source made the active and inactive calls. Calls follow the shape of the dose curve; as a rule, active = well fitted curve in either direction with a large enough effect (not every such curve was filed as active); inconclusive = small, poorly fitted or top-dose-only effect, or another doubt; inactive = flat fitted curve, though single readings scatter.

assay: Stat Signaling Pathway (AID 446); conditions: ME-180 SIE beta-lactamase reporter, IL-6 stimulated, 5 h; at 7.69 µM (top of the series) unless noted;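 also: ME-180 cervical cancer cells given 40 pM IL-6 alongside compound; SIE-controlled beta-lactamase reporter measured as 460/530 nm FRET emission ratio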
How it was run: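 ME-180 cells carrying a SIE-driven beta-lactamase reporter are stimulated with 40 pM IL-6 for 5 h at 37C in the presence of compound. The 460/530 nm FRET substrate ratio is read after 2.5 h at RT. Data are normalised to 300 pM IL-6 and to 125 nM JAK inhibitor controls.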
% is scaled to controls: 0 for no effect and ±100 for the full control effect.

activity, negative = inhibition, inactive:
Cc1noc(C)c1-c1nccc(NCc2ccccc2)n1 -0.39%
c1ccc(CNc2cc(-c3ccoc3)ncn2)cc1 -2.59%
c1cncc(CNc2cc(-c3ccoc3)ncn2)c1 11.8%
CC(=O)NCCNc1nc(-c2c(C)noc2C)nc2ccccc12 1.96%
CC(=O)NCCNc1ccnc(-c2ccccc2C)n1 8.94%
Cc1cnc(CNc2ccnc(-c3cccc(NS(C)(=O)=O)c3)n2)cn1 4.11%
CS(=O)(=O)Nc1cccc(-c2cc(NCc3ccccc3)ncn2)c1 -7.25%
CCNc1ncc2nc(-c3cccc(C#N)c3)c(=O)n(CCC#N)c2n1 14.1%
c1ccc(CNc2nc(-c3ccoc3)nc3ccccc23)cc1 12.7%
COc1ccc(CNc2ccnc(-c3cccnc3)n2)c(OC)c1 -2.65%
COCCn1c(=O)c(-c2cccc(F)c2)nc2cncnc21 -1.12%
CN(Cc1ccco1)c1ccnc(-c2cccnc2)n1 17.8%
O=c1c(-c2cccc(Cl)c2)nc2cncnc2n1Cc1ccccc1 -3.65%
CS(=O)(=O)Nc1cccc(-c2cncnc2Nc2ccccc2)c1 -2.71%
COc1ccc(CNc2ncncc2-c2ccc(N(C)C)cc2)c(OC)c1 0.205%
COc1cccc(Cn2c(=O)c(-c3cccc(C#N)c3)nc3cnc(OC)nc32)c1 -4.38%
O=c1c(-c2cccs2)nc2cncnc2n1-c1ccccc1 -0.182%
Cn1cc(-c2nc3cncnc3n(C3CC3)c2=O)c2ccccc21 -6.67%
Clc1ccccc1-c1nccc(NCCN2CCOCC2)n1 5.58%
COc1cccc(-c2cncnc2NCc2cnc(C)cn2)c1 7.19%
c1ccc(Nc2ncncc2-c2ccoc2)cc1 5.02%
CN(C)C(=O)c1ccc(-c2nccc(-n3ccnc3)n2)cc1 8.25%
COc1cccc(-c2cncnc2NCc2cccs2)c1 -6.14%
COc1ccc2[nH]cc(CCNc3ncncc3-c3cccnc3)c2c1 2.25%
COc1ccccc1-c1cc(Nc2ccn[nH]2)ncn1 6.94%
COc1ccccc1-c1cncnc1NCc1cccs1 -6.68%
N#Cc1ccccc1-c1ccc2ncnc(NCCN3CCOCC3)c2c1 0.199%
CN(Cc1ccco1)c1ncncc1-c1cccnc1 17.1%
COc1ccc2[nH]cc(CCNc3ccnc(-c4ccc5c(c4)OCO5)n3)c2c1 -13.4%
Cc1ccccc1-c1cc(NCc2cccnc2)ncn1 -6.88%
COCCNc1nc(-c2c(C)noc2C)nc2ccccc12 17.6%
COc1ccccc1-c1nc(N(C)Cc2ccco2)c2ccccc2n1 8.04%
COc1ccccc1-c1cncnc1NCc1ccccc1 -7.05%
COc1ccccc1-c1nc(NCCN2CCOCC2)c2ccccc2n1 29.7%
c1csc(CNc2nc(-c3ccoc3)nc3ccccc23)c1 -7.57%
Cc1ccccc1-c1cc(N(C)Cc2ccco2)ncn1 8.71%
CN(C)C(=O)c1ccc(-c2ccc3ncnc(N4CCOCC4)c3c2)cc1 -8.9%
CS(=O)(=O)Nc1cccc(-c2cncnc2-n2ccnc2)c1 14.6%
